Source: PubChem BioAssay
Activity calls are given as the source filed them. The rule behind the calls is not given here.

Each molecule was assayed against Protein kinase 7 (PK7), Plasmodium falciparum 3D7 (PF3D7_0213400) (UniProt Q7YTF7) (assay: inhibition of Plasmodium PK7 catalytic activity – biochemical, TCAMS antimalarial set, Kinase-Glo luminescence (AID 1159587)). Settings: recombinant PfPK7, Kinase-Glo ATP depletion luminescence.
Protein kinase 7 (PK7), Plasmodium falciparum 3D7 (PF3D7_0213400), sequence (Q7YTF7 1-343): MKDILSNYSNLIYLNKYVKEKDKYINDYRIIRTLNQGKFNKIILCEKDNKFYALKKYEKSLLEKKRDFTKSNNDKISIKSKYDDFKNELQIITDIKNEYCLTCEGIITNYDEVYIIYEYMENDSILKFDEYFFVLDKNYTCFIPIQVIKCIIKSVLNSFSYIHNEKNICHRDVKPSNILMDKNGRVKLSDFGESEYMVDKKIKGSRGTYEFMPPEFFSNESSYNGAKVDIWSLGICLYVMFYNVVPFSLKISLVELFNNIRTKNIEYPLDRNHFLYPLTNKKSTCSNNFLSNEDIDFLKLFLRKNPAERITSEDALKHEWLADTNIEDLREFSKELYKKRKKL
In the case of C[C@@H](COc1ccc(-c2ccccc2)cc1)CON1C(N)=NC(N)=NC1(C)C, the outcome is reported as “inactive”. With CC(CCON1C(N)=NC(N)=NC1(C)C)c1ccc(Cl)c(Cl)c1 (stereo unspecified) the outcome was “inactive”. CCOc1ccc(Br)cc1/C=C/C(=O)Nc1ccc(C2CCN(C)CC2)cc1 was tested, and the outcome was “inactive”. For CN(C)CCNC(=O)c1ccc2c(c1)n(C1CCN(S(=O)(=O)c3ccc(-c4ccccc4)cc3)CC1)c(=O)n2CC1CCCCC1, the outcome was “inactive”. For CC(=O)Nc1ccc(CN2CCN(C(c3ccc(F)cc3)c3ccc(F)cc3)CC2)cc1, the outcome was “inactive”. For Cc1cc(=O)oc2c1ccc1oc(C(O)c3ccc(Cl)cc3)c(C)c12 (stereo unspecified), the outcome was “inactive”. With Cc1ccc2c(c1C)NC(=O)C21NN=C(c2ccccc2)S1 (stereo unspecified) the outcome was “inactive”. CCC(C)NC(=O)Nc1ccc(-c2cccc(-c3nc4ccccc4[nH]3)c2)cc1 (stereo unspecified) was tested, and the outcome was “inactive”. In the case of CN(C)CC1c2[nH]c3ccccc3c2CCN1C(=O)Nc1ccc(Cl)c(Cl)c1 (stereo unspecified), the outcome is reported as “inactive”. O=C(Nc1cccc(-c2cccc(-c3nc4ccc(F)cc4[nH]3)c2)c1)Nc1ccc2c(c1)OCO2 was tested, and the outcome was “inactive”. With CCN(CC)CC#Cc1ccc2[nH]c(C)c(Cl)c(=O)c2c1 the outcome was “inactive”. COc1cc(Cc2cnc(NCCN3CCNCC3)nc2N)ccc1OCc1ccc(C(F)(F)F)cc1 was tested, and the outcome was “inactive”. For NC(=O)C1CCN(Cc2cccc(-c3ccc(-c4nc5ccc(C(F)(F)F)cc5[nH]4)cc3)c2)CC1, the outcome was “inactive”. For C=CCc1cc(Br)ccc1OCCCON1C(N)=NC(N)=NC1(C)C, the outcome was “inactive”. For CC(C)(C)c1ccc(CNCCOc2ccc(Nc3nnc(-c4ccc(-c5ncc[nH]5)cc4)o3)c3ccccc23)cc1, the outcome was “inactive”. For COc1ccc(C=NNc2cc(C)nc3c(C)cccc23)c2ccccc12, the outcome was “inactive”. With COc1ccc2nc3cc(Cl)ccc3c(NCCCCN3CCNCC3)c2c1 the outcome was “inactive”. With CC(C)CN1CCCN(Cc2cccc(NC(=O)c3ccc(-c4ccccc4)cc3)c2)CC1 the outcome was “inactive”. For CCCOc1ccccc1C(=O)Nc1nonc1-c1ccc(OCC)c(OCC)c1, the outcome was “inactive”. With CCN(CCCN1CCCCC1)c1cc(C)nc(Nc2cc(C)ccc2C)n1 the outcome was “inactive”. In the case of Nc1ncnc2nc(-c3ccc(F)cc3)cc(-c3ccc(NC(=O)c4ccccc4)cc3)c12, the outcome is reported as “inactive”. CCCNCc1ccc(-c2ccc(CN(CCOC)C(=O)c3cccc(C#N)c3)cc2)nc1 was tested, and the outcome was “inactive”. COc1cccc2c(NCCNc3ccnc4c(OC)cccc34)ccnc12 was tested, and the outcome was “inactive”. In the case of CN(C)CCNCc1ccc(-c2ccc(-c3nc4ccccc4[nH]3)s2)cc1, the outcome is reported as “inactive”. In the case of Clc1ccc(-c2cc3c(NCc4ccncc4)nccc3s2)cc1, the outcome is reported as “inactive”. With CNC(=O)C1Cc2c([nH]c3cc(Cl)ccc23)C2(CCN(CCc3ccccc3)CC2)N1 (stereo unspecified) the outcome was “inactive”.
